Screen size: about 350,000 compounds; about 990 (0.28%) were called active. Another 2% or so got no clear call; they are omitted. The call rests on the fitted dose curve; in most records, active means well fitted inhibition curve with a large enough effect; inconclusive means small, poorly fitted or top-dose-only effect; inactive means no such curve, though single readings can be large or run the other way. The entries come from a sample that favours actives as a whole. Entries that show only a call come without a potency.
Potency means the concentration at half of the fitted maximal effect.

The target in this test is Tyrosyl-DNA phosphodiesterase 1 (Homo sapiens) (UniProt Q9NUW8). The test can be described thus: qHTS Assay for Inhibitors of Tyrosyl-DNA Phosphodiesterase (TDP1). Further: nearly all actives have a fitted effect of over 40% in size. The settings on record: recombinant TDP1, AlphaScreen DNA substrate cleavage; series mostly up to 130 µM. In short, it runs like this: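 Enzyme-compound mixtures sat 15 min at room temperature, followed by a 5 min reaction with 15 nM final substrate and 10 min with AlphaScreen beads. Recombinant human Tdp1 was used at 1 nM final.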
Chain of Tyrosyl-DNA phosphodiesterase 1 (Homo sapiens) (Q9NUW8 whole entry, looked up): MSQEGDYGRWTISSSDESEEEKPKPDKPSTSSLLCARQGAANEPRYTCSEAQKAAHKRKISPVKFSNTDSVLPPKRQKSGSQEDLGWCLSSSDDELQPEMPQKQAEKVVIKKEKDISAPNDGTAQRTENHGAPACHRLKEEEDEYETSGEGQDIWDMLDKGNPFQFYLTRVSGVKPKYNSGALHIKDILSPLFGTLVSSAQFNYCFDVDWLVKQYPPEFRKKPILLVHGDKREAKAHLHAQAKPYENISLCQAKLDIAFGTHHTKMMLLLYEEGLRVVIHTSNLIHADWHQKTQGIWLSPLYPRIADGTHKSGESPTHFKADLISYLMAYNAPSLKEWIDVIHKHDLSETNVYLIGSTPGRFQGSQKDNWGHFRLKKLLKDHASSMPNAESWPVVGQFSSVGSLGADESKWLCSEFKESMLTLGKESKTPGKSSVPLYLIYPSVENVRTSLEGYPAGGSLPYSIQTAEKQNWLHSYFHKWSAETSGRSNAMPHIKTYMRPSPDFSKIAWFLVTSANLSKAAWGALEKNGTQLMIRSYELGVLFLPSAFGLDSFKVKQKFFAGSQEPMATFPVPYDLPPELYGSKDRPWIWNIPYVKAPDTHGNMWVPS
Take `O=C(COC(=O)C12CC3CC(CC(C3)C1)C2)NCc1ccco1`: the Potency entry is “inactive”.

As to `O=C(NCc1nnc(C(=O)Nc2ccc(C(F)(F)F)cc2Cl)o1)c1ccccc1`, the Potency entry was “inactive”.

Consider `O=C(CSc1nc2ccccc2c(=O)[nH]1)Nc1nc(-c2ccc(Br)cc2)cs1`, for which the Potency was 12.6 µM (active).

Consider `Cc1ccc(C(=O)NC2CCN(C#N)CC2)cc1`, for which the Potency entry was “inactive”.

For the compound `O=C(Nc1nc(-c2cccnc2)cs1)c1ccccc1F`, the Potency result is “inactive”.

Take `Brc1nc2ncnc(NCc3ccco3)c2[nH]1`: the Potency entry was “inactive”.

In the case of `O=C(O)c1ccc2c(c1)N(Cc1ccc(F)cc1)C(=O)c1ccccc1S2=O` (stereo not drawn), the Potency entry was “inactive”.

Regarding `CC(=O)NCc1ccc(-c2csc(NC(=O)CCCc3nc4ccccc4c(=O)[nH]3)n2)cc1`, the Potency entry is “inactive”.

For the compound `OC[C@@H]1O[C@H](n2cnc3c(SCc4ccccc4)ncnc32)[C@H](O)[C@H]1O`, the Potency result was “inactive”.

Take `CCOC(=O)c1ccccc1NC(=O)CSc1nc2ccccc2c(=O)[nH]1`: the Potency entry was “inactive”.

In the case of `CC(=O)Nc1cccc(NC(=O)CSc2nccn2Cc2ccc3c(c2)OCO3)c1`, the Potency entry was “inactive”.

As for `O=C(NCc1ccc2c(c1)CCN2C(=O)c1ccccc1)Nc1cc(F)ccc1F`, the Potency entry was “inactive”.

Turning to `O=C1CCCC2=C1[C@@]1(CCC(c3ccccc3)C1)N=C(Nc1nc3ccccc3o1)N2` (stereo partly drawn), the Potency entry is “inactive”.

For `COc1ccc(S(=O)(=O)NCC(c2ccc(N(C)C)cc2)N2CCc3ccccc32)cc1OC` (stereo not drawn), the Potency result is “inactive”.

As for `COc1ccc(NC(=O)CSc2nc(NS(=O)(=O)c3ccc(C)cc3)cc(=O)[nH]2)cc1`, the Potency is 20 µM (active).

In the case of `Cc1cccc(N2CCN(C(=O)c3cccc(S(=O)(=O)N4CCc5ccccc5C4)c3)CC2C)c1` (stereo not drawn), the Potency entry was “inactive”.

As for `Cc1cccc(N2CCN(S(=O)(=O)c3ccc(-c4cc(C)no4)s3)CC2C)c1` (stereo not drawn), the Potency result is “inactive”.

Consider `Cc1cccc(N2CCN(c3ccc(C(=O)O)cc3NC(=O)c3ccccc3F)CC2C)c1` (stereo not drawn), for which the Potency result was “inactive”.

As to `CSc1nnc(SCc2nc3sc(C(=O)O)c(C)c3c(=O)[nH]2)s1`, the Potency is 22.4 µM (active).

As for `CCCOc1ccc(NC(=O)CC2C(=O)N(c3ccccc3)C(=O)N2Cc2ccco2)cc1` (stereo not drawn), the Potency entry was “inactive”.

`CN(C)c1ccc(C(CNS(=O)(=O)c2cc(F)ccc2F)N2CCOCC2)cc1` (stereo not drawn): the Potency result was “inactive”.

For the compound `O=S(=O)(c1ccc2c(c1)OCCCO2)N1CCN(S(=O)(=O)c2c(F)cccc2F)CC1`, the Potency result was “inactive”.

Turning to `CCc1nc(-c2cc(S(=O)(=O)N3CCN(c4ccc(OC)cc4)CC3)ccc2OC)no1`, the Potency result was “inactive”.

In the case of `COc1ccc(C2Nc3ccccc3C(=O)N2Cc2ccc(CNC(=O)CO)cc2)cc1COc1ccc(NC(C)=O)cc1` (stereo not drawn), the Potency result was “inactive”.

As to `O=C(Nc1cccc2cccnc12)C(F)(F)F`, the Potency entry is “inactive”.

Take `COC(=O)c1cc(NC(=O)C2C3C=CC(C3)C2C(=O)O)cc(C(=O)OC)c1` (stereo not drawn): the Potency result is “inactive”.

In the case of `Cc1cc(=O)oc2cc(OC(C)C(=O)Nc3ccc(N4CCOCC4)cc3)ccc12` (stereo not drawn), the Potency result was “inactive”.

For `O=C(CNC(=O)c1ccc(Cl)c(C(F)(F)F)c1)OC(C(=O)Nc1cc(C(F)(F)F)ccc1Cl)c1ccccc1` (stereo not drawn), the Potency result was “inactive”.

With `CN(C)S(=O)(=O)c1cccc(-c2nn(-c3ccccc3)cc2/C=C2\SC(=S)N(CC(=O)O)C2=O)c1`, the Potency result was “inactive”.

Take `CC(=O)NS(=O)(=O)c1ccc(NC(=O)C2C3C=CC(C3)C2C(=O)O)cc1` (stereo not drawn): the Potency is 79.4 µM (active).

Regarding `Fc1ccccc1Oc1ncnc2c1oc1ccccc12`, the Potency result was “inactive”.

For `CCOC(=O)C1=C(C)N=C2c3ccccc3C(=O)C2C1c1ccc(Br)cc1` (stereo not drawn), the Potency entry was “inactive”.

As for `Cc1cc(C)c(C#N)c(N2CCC(C(N)=O)CC2)n1`, the Potency entry is “inactive”.

Turning to `O=C1c2ccccc2C(=O)N1c1ccc(S(=O)(=O)N2CCOCC2)c2ccccc12`, the Potency entry was “inactive”.

As to `Cc1ccc(OCc2cc(C(=O)N(C)CCc3ccccc3)no2)cc1C`, the Potency was 50.1 µM (active).

`COc1ccc(NC(=O)c2sc3nc[nH]c(=O)c3c2C)cc1`: the Potency entry is “inactive”.

`CCC1(C)CC(=O)c2c(ccc3oc(C(=O)Nc4ccc(C(C)=O)cc4)c(C)c23)O1` (stereo not drawn): the Potency result was “inactive”.

For the compound `O=C(O)CSc1ccc(S(=O)(=O)N2CCCC2)cn1`, the Potency result was “inactive”.

As for `COc1ccccc1NC(=O)C(=O)c1cc(C)n(-c2ccccc2F)c1C`, the Potency entry was “inactive”.

For `Cn1cccc1/C=C1\SC(=O)N(CC(=O)Nc2ccc(F)cc2)C1=O`, the Potency result was “inactive”.

For `Cc1cc(=O)oc2cc(NC(=O)C(C)Oc3ccccc3)ccc12` (stereo not drawn), the Potency was 56.2 µM (active).

With `CCc1ccc(OCCCn2c(CCCNC(=O)C3CCCCC3)nc3ccccc32)cc1`, the Potency result was “inactive”.

For `CCOC(=O)C1=NOC(Cn2cc(C(C)=O)c(=O)[nH]c2=O)C1` (stereo not drawn), the Potency result is “inactive”.

These data come from PubChem BioAssay AID485290 (National Center for Advancing Translational Sciences (NCATS), 2010).
